Assay [1] is described as follows: antimalarial activity against Dd2 strain (AID 2302;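 active means growth inhibition above 50% at the single 2 µM test dose, taken to imply half-maximal potency below 2 µM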;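 further: 0% = DMSO untreated growth and 100% = chloroquine plus artemisinin killed control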). To be noted: P. falciparum Dd2 in RBCs, LDH growth readout, 72 h; at 2 µM; active compounds read high.
Assay [2] in a line: HepG2 cytotoxicity, primary screen, cytotoxicity control for P. falciparum antimalarial project, cell-based, ATP luminescence (AID 2303;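 active means inhibition above 50%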;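 further: 0% = DMSO wells and 100% = digitonin-killed cells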). Conditions: HepG2 viability, 24-48 h, at 10 µM, active compounds read high.
Assay [3] deals with L-lactate dehydrogenase (Plasmodium falciparum (isolate CDC / Honduras)) (UniProt Q27743). The assay can be described thus: PfLDH activity inhibition – cell lysate, 3D7 strain, counter-screen for P. falciparum growth inhibition project (AID 2304).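 Further: 0% = vehicle and 100% = reference inhibitor.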 To be noted: P. falciparum 3D7 crude extract, LDH APAD/NBT absorbance; at 2 µM; active compounds read high.
A short description of assay [4]: inhibition of 3D7 malaria parasite growth – strain 3D7 (AID 2306).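 Further: 0% = DMSO wells and 100% = chloroquine plus artemisinin control wells.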 Conditions: P. falciparum 3D7 erythrocytic growth, LDH absorbance, 72 h; at 2 µM; active compounds read high.
The target of assay [5] is Calcium-dependent protein kinase 1 (Plasmodium falciparum (isolate 3D7)) (UniProt P62344). The assay can be described thus: PfCDPK1 kinase inhibitors, biochemical, TCAMS library (AID 1159585; cut-off not given, nearly all actives have IC50 up to about 0.98 µM;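 further: inhibitors leave more ATP so luminescence rises with inhibition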). To be noted: recombinant PfCDPK1, Kinase-Glo ATP depletion luminescence.
Assay [6] addresses Plasmodium falciparum protein kinase 6 (PK6, PF3D7_1337100) (UniProt Q8IDW1). In words: PfPK6 kinase inhibitors, biochemical, TCAMS library (AID 1159586). To be noted: recombinant PfPK6, Kinase-Glo ATP depletion luminescence. (In general: Kinase-Glo measures the ATP left after a reaction by luminescence.)
The target of assay [7] is Protein kinase 7 (PK7), Plasmodium falciparum 3D7 (PF3D7_0213400) (UniProt Q7YTF7). In words: inhibition of Plasmodium PK7 catalytic activity – biochemical, TCAMS antimalarial set, Kinase-Glo luminescence (AID 1159587). Conditions: recombinant PfPK7, Kinase-Glo ATP depletion luminescence.
Assay [8] concerns the target Calcium-dependent protein kinase 4 (Plasmodium falciparum (isolate 3D7)) (UniProt Q8IBS5). In words: PfCDPK4 kinase inhibitors, biochemical, TCAMS library (AID 1159588; cut-off not given, nearly all actives have IC50 up to about 0.91 µM). To be noted: recombinant PfCDPK4, Kinase-Glo ATP depletion luminescence.

A number with no mark means an inactive call. For some of these results: Results with a measured potency or affinity are listed apart. Activity calls are given as the source filed them. Unless noted, how the calls were made is not given here.

Experimental findings from PubChem BioAssay are described below.

Sequence of Calcium-dependent protein kinase 1 (Plasmodium falciparum (isolate 3D7)) (P62344 whole entry, looked up): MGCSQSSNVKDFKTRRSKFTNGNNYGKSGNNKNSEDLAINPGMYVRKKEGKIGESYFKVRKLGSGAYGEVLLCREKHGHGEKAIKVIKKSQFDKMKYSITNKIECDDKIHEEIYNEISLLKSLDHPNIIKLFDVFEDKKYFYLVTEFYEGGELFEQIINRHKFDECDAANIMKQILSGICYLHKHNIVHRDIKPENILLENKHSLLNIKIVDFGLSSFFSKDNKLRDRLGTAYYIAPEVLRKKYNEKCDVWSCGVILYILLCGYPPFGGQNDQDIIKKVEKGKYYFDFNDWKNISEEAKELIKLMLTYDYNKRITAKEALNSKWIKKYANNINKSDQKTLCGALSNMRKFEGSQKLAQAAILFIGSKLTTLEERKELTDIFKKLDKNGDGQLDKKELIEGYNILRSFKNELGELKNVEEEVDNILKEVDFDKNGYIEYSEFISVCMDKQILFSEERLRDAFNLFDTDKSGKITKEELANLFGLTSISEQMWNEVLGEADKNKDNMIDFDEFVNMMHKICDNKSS
Sequence of Protein kinase 7 (PK7), Plasmodium falciparum 3D7 (PF3D7_0213400) (Q7YTF7 1-343): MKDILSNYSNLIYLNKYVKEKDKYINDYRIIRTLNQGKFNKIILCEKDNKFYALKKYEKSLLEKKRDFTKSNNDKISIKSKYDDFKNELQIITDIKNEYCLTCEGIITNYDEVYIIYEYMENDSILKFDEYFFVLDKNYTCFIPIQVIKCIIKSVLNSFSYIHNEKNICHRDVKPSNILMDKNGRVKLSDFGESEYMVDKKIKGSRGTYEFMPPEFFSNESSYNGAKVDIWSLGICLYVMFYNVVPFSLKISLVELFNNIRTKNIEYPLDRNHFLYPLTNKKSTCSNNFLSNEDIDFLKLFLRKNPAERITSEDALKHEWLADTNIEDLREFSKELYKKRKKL
Sequence of L-lactate dehydrogenase (Plasmodium falciparum (isolate CDC / Honduras)) (Q27743 whole entry, looked up): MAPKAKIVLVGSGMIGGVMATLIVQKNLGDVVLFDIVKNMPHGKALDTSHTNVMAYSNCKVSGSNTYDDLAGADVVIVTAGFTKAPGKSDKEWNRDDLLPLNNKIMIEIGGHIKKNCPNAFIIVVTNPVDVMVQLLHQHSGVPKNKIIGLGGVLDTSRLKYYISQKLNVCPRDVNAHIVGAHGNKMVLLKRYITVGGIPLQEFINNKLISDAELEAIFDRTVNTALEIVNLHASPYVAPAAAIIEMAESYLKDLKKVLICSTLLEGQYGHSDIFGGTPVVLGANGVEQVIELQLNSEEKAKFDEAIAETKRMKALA
Sequence of Plasmodium falciparum protein kinase 6 (PK6, PF3D7_1337100) (Q8IDW1 1-305): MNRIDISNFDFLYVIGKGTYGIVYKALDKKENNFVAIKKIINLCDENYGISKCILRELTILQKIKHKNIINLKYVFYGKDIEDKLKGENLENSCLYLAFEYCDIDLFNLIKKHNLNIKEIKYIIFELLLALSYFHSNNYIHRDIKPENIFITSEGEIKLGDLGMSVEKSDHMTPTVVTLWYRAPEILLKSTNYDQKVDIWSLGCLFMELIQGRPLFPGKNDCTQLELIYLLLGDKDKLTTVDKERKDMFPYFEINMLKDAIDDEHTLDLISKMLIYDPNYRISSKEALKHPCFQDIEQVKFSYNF
Sequence of Calcium-dependent protein kinase 4 (Plasmodium falciparum (isolate 3D7)) (Q8IBS5 whole entry, looked up): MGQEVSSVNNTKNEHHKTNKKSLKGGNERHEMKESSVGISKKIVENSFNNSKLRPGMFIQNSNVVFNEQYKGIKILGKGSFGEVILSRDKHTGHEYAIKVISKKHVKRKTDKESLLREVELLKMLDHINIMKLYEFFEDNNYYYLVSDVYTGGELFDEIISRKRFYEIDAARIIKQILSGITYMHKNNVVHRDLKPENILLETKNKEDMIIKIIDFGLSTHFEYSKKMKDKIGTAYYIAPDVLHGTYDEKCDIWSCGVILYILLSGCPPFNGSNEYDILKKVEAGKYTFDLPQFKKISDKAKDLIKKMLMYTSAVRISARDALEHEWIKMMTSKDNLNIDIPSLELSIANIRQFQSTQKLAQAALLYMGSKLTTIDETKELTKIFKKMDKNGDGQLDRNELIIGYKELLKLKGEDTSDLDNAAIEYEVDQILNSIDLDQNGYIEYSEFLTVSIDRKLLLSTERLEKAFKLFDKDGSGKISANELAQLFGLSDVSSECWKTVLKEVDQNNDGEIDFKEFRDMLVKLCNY

As for `OC(CNc1ccnc(Nc2cccc(CCN3CCOCC3)c2)n1)c1ccccc1` (stereo not given), the growth inhibition in assay [1] was 14%; in assay [4], 102% (active). In addition, the inhibition was 34% in assay [2] and -1% in assay [3]. For the same compound, the result in assay [5], in assay [6], in assay [7] and in assay [8] was inactive.
Consider `O=c1cc(NCCCCNCc2ccc(Br)c(Br)c2)[nH]c2ccccc12`, for which the values for the growth inhibition in assay [1] and in assay [4] were 14% and 98% (active), respectively. Besides, the inhibition in assay [2] was 13%; in assay [3], 2%. Further, the result in assay [5], in assay [6], in assay [7] and in assay [8] was inactive.
For the compound `COc1cc(NCCCNCc2cn(S(=O)(=O)c3ccccc3)c3ccccc23)nc2ccccc12`, the growth inhibition in assay [1] was 77% (active); in assay [4], 101% (active). Besides, the results for the inhibition in assay [2] and in assay [3] were 36% and 4%, respectively. For the same compound, the outcome in assay [5], in assay [6], in assay [7] and in assay [8] was inactive.
Take `OC(COCc1ccc(-c2ccccc2)cc1)CN1CCCCC1` (stereo not given): the growth inhibition in assay [1] is 75% (active); in assay [4] it was 99% (active). In addition, the inhibition is 13% in assay [2] and -1% in assay [3]. Also, the outcome in assay [5], in assay [6], in assay [7] and in assay [8] was inactive.
For the compound `CC(=O)Nc1csc(-c2cnc(/C=C(\C)C[C@@H]3OC[C@H](C[C@@H]4O[C@H]4[C@@H](C)[C@H](C)O)[C@@H](O)[C@H]3O)o2)c1`, the results for the growth inhibition in assay [1] and in assay [4] were 8% and 94% (active), respectively. Besides, the values for the inhibition in assay [2] and in assay [3] were 1% and 0%, respectively. Further, the outcome in assay [5], in assay [6], in assay [7] and in assay [8] was inactive.
As for `O=C(Nc1ccc2c(c1)CCC2)c1ccc(CN2CCCN(Cc3cccc(O)c3)CC2)cc1`, the growth inhibition was 46% in assay [1] and 88% (active) in assay [4]. In addition, the values for the inhibition in assay [2] and in assay [3] were 45% and -1%, respectively. Moreover, the outcome in assay [5], in assay [6], in assay [7] and in assay [8] was inactive.
Turning to `CCCOc1ccc(C(=O)Nc2nonc2-c2ccc(OC)c(OC)c2)cc1`, the growth inhibition in assay [1] is 97% (active); in assay [4] it was 99% (active). Further, the inhibition is -9% in assay [2] and 5% in assay [3]. The outcome in assay [5], in assay [6], in assay [7] and in assay [8] was inactive.
Regarding `Cc1ccc(C(=O)Nc2ccc(Nc3ccnc4cc(-c5nccs5)ccc34)cc2O)cc1`, the growth inhibition in assay [1] and in assay [4] was 100% (active) in each case. The results for the inhibition in assay [2] and in assay [3] were 100% (active) and 3%, respectively. Besides, the result in assay [5], in assay [6], in assay [7] and in assay [8] was inactive.
On to `CC(=O)Oc1cc(C)ccc1C1CCN(CCCCNC(=O)c2ccc(-c3ccc(C(F)(F)F)cc3)cc2)CC1`, for which the growth inhibition in assay [1] is 94% (active); in assay [4], 100% (active). In addition, the inhibition is 54% (active) in assay [2] and -7% in assay [3]. The result in assay [5], in assay [6], in assay [7] and in assay [8] was inactive.
On to `O=C(Nc1ccccc1)N1CCC(CN2CCOC(c3ccccc3)(c3ccccc3)C2)CC1`, for which the growth inhibition in assay [1] is 98% (active); in assay [4], 96% (active). The inhibition was 10% in assay [2] and 2% in assay [3]. Besides, the outcome in assay [5], in assay [6], in assay [7] and in assay [8] was inactive.
`Cc1cc(NN=Cc2ccccc2Cl)c2cc(F)ccc2n1`: the growth inhibition in assay [1] is 4%; in assay [4] it was 101% (active). The figures for the inhibition in assay [2] and in assay [3] were 5% and -2%, respectively. The result in assay [5], in assay [6], in assay [7] and in assay [8] was inactive.
With `O=C(Nc1ccc(Cl)cc1)Nc1cccc(-c2ccc(-c3nc4ccccc4[nH]3)cc2)c1`, the growth inhibition is 6% in assay [1] and 87% (active) in assay [4]. Also, the inhibition was 19% in assay [2] and -3% in assay [3]. Besides, the result in assay [5], in assay [6], in assay [7] and in assay [8] was inactive.
Turning to `Oc1ccc2nc(Nc3ccccc3)nc(NCCc3ccccc3)c2c1`, the growth inhibition in assay [1] and in assay [4] was 100% (active) each time. Moreover, the inhibition in assay [2] is 20%; in assay [3], -6%. Also, the result in assay [5], in assay [6], in assay [7] and in assay [8] was inactive.
On to `COc1cccc2cc(C(=O)N[C@@H](CC(C)C)C(=O)Nc3cc(F)ccc3Br)oc12`, for which the growth inhibition in assay [1] was 45%; in assay [4], 87% (active). Also, the inhibition in assay [2] was 7%; in assay [3] it was -1%. The outcome in assay [5], in assay [6], in assay [7] and in assay [8] was inactive.
For the compound `O=C(Nc1ccccc1Cl)c1cc2ccccc2cc1O`, the figures for the growth inhibition in assay [1] and in assay [4] were 72% (active) and 94% (active), respectively. The inhibition in assay [2] was 2%; in assay [3] it was -4%. In addition, the outcome in assay [5], in assay [6], in assay [7] and in assay [8] was inactive.
In the case of `COc1cc(OC)cc(C(=O)N2CCOC(CCN3CCC(c4ccccc4)CC3)(c3ccc(Cl)c(Cl)c3)C2)c1` (stereo not given), the growth inhibition in assay [1] was 61% (active); in assay [4] it was 85% (active). For the same compound, the inhibition in assay [2] is 13%; in assay [3], 1%. Moreover, the result in assay [5], in assay [6], in assay [7] and in assay [8] was inactive.
As for `Cc1cc(C2CCN(CCCCNC(=O)c3ccc(-c4ccc(C(F)(F)F)cc4)cc3)CC2)c(C)cc1OCC#N`, the growth inhibition was 58% (active) in assay [1] and 100% (active) in assay [4]. Further, the inhibition in assay [2] was 40%; in assay [3] it was 3%. The result in assay [5], in assay [6], in assay [7] and in assay [8] was inactive.
As for `COc1ccc(-c2cccc(NC(=O)c3cccc(C#N)c3)c2)cc1CN1CCCC1`, the growth inhibition in assay [1] was 32%; in assay [4] it was 98% (active). For the same compound, the inhibition in assay [2] was 28%; in assay [3], -4%. The outcome in assay [5], in assay [6], in assay [7] and in assay [8] was inactive.
With `CC(=O)Nc1ccc(C(=O)Nc2cccc(-c3cccc(-c4nc5ccc(C(F)(F)F)cc5[nH]4)c3)c2)cn1`, the figures for the growth inhibition in assay [1] and in assay [4] were 97% (active) and 101% (active), respectively. Further, the figures for the inhibition in assay [2] and in assay [3] were 8% and -2%, respectively. In addition, the result in assay [5], in assay [6], in assay [7] and in assay [8] was inactive.
In the case of `Cc1cccc2[nH]c(-c3cccc(-c4ccc(CNCc5cccc(N)c5)cc4)c3)nc12`, the growth inhibition in assay [1] was 93% (active); in assay [4], 101% (active). For the same compound, the inhibition in assay [2] was 19%; in assay [3], -3%. The result in assay [5], in assay [6], in assay [7] and in assay [8] was inactive.

What is called inhibition is the relative decrease from the control value, in per cent.
